Molecules are shown by their SMILES. Among all 420,000 compounds or so, about 50,000 (12%) were called active. Where a call stands in place of a potency, no number is given. Not shown: some 26% with an inconclusive outcome. The sample holds actives, similar compounds and a random draw of the others, so the mix is not that of the screen. Calls follow the shape of the dose curve; as a rule, active = well fitted inhibition curve with a large enough effect; inconclusive = small, poorly fitted or top-dose-only effect; inactive = flat fitted curve, though single readings scatter.
Potency is read from the fitted curve at half-maximal effect.

This assay is described as follows: qHTS for Inhibitors of human tyrosyl-DNA phosphodiesterase 1 (TDP1): qHTS in cells in presence of CPT. Also: nearly all actives have a fitted effect of over 55% in size. The settings on record: chicken DT40 Tdp1-/-;hTDP1 cells + 20 nM CPT, ATP luminescence, 48 h; series mostly up to 46.2 µM. The procedure, abridged: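 Chicken DT40 Tdp1-/- cells complemented with human TDP1, 400 cells/well, exposed to compounds plus 20 nM camptothecin for at least 48 h at 37 C; viability read as ATP content by CellTiter-Glo luminescence.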
(In general: Quantitative high-throughput screening tests each substance at several concentrations.)
On to `Cc1ccc(C(=O)Oc2coc(CSc3nnc(NC(=O)c4cccs4)s3)cc2=O)cc1C`, for which the Potency entry was “inactive”. As for `COc1ccc(NS(=O)(=O)c2ccc(N3CCOCC3)c(NC(=O)/C=C/C(=O)O)c2)cc1`, the entry is “inactive”; as for `CCOC(=O)c1cccc(NC(=O)CCc2nnc3ccc(N4CCOCC4)nn23)c1`, “inactive”; as for `CC(C)CCNC(=O)CCNS(=O)(=O)c1ccc(Cl)cc1`, “inactive”. As to `O=C(N/N=C/c1cccc(O)c1)c1cc2c(ccc3ccccc32)o1`, the Potency entry was “inactive”.

On to `Cc1ccc2c(c1)N(CC(=O)N1CCC(O)CC1)C(=O)CO2`, for which the Potency result was “inactive”. As for `N#Cc1ccc[n+](CC(=O)c2ccc(O)c(O)c2)c1`, the entry is “inactive”; as for `CCOC(=O)C1=C(CN2CCc3ccccc32)NC(=O)NC1c1cc(C)ccc1C` (stereo not drawn), 17.8 µM (active). Regarding `CN1C(=O)CC(c2ccccc2)C1=O` (stereo not drawn), the Potency entry was “inactive”. Regarding `CCCCC(NS(=O)(=O)c1ccc(C)cc1)C(=O)Oc1ccc2c3c(c(=O)oc2c1)CCC3` (stereo not drawn), the Potency result is “inactive”.

In the case of `Cc1cc(NC(=O)CSc2ncc(C(F)(F)F)cc2Cl)no1`, the Potency result is “inactive”. As for `Cc1ccc(S(=O)(=O)N(C)C)cc1NC(=O)CN1c2cccc3cccc(c23)S1(=O)=O`, the entry is “inactive”. As for `CC(=NNC(=O)c1ccc2nc[nH]c2c1)c1ccc(Br)cc1`, the entry is “inactive”; as for `Cn1nnnc1SCC(=O)Nc1cccc(S(=O)(=O)N2CCCCC2)c1`, “inactive”; as for `O=C(CCn1c(=O)[nH]c2ccccc2c1=O)NCCCN1CCN(c2cccc(Cl)c2)CC1`, 20.6 µM (active).

Regarding `COc1cccc(NC(=S)N(Cc2ccc(C)cc2)Cc2ccccn2)c1`, the Potency result was “inactive”. Turning to `CCCS(=O)(=O)Nc1ccc(-c2cn3c(n2)SCC3)cc1`, the Potency result is “inactive”. Turning to `COc1cccc(-c2cc3nc(NCc4ccccc4OC)n(C)c(=O)c3s2)c1`, the Potency was 13 µM (active). For the molecule `O=C(CN1CCN(S(=O)(=O)c2ccc(F)cc2)CC1)NC1CC1`, the Potency result was “inactive”. For `O=C(CC(n1cncn1)C(Cl)(Cl)Cl)c1ccc([N+](=O)[O-])cc1` (stereo not drawn), the Potency was 16.4 µM (active). As for `CCOC(=O)N1CCN(C(=O)c2ccccc2N(Cc2ccccc2)S(=O)(=O)c2ccc(OC)cc2)CC1`, the figure is 2.91 µM (active); as for `NS(=O)(=O)c1ccc(CNC(=O)c2cc(S(=O)(=O)N3CCOCC3)ccc2N2CCCC2)cc1`, “inactive”; as for `COc1cccc(C(=O)NCCSc2ccc(Br)cc2)c1`, “inactive”. Take `O=S(=O)(Oc1ccccc1C(=S)N1CCOCC1)c1ccc(Cl)cc1`: the Potency was 16.4 µM (active). As for `NS(=O)(=O)c1ccc(NC(=O)COC(=O)c2cc3ccccc3oc2=O)cc1`, the entry is “inactive”. For `O=C(/C=C/c1ccccc1)Nc1nnc(SCC(=O)c2ccc3ccccc3c2)s1`, the Potency entry was “inactive”.

As for `Cc1nn(C(C)C(=O)N2CCOCC2)c(=O)c2nn(-c3ccccc3)c(C)c12` (stereo not drawn), the Potency entry was “inactive”. Take `O=C(NCc1cccc(Cl)c1)C1=CC=CN2CCS(=O)(=O)N=C12`: the Potency result is “inactive”. As to `CCOC(=O)C1CCN(S(=O)(=O)c2c(C)noc2C)CC1`, the Potency entry is “inactive”. As for `COc1ccc(NC(=O)C2Cc3c(-c4ccc5c(c4)OCO5)ccnc3O2)cn1` (stereo not drawn), the Potency was 4.11 µM (active). For the molecule `Cc1cccc(N2CCN(C(=O)CCn3c(=O)c4cccn4c4cccnc43)CC2C)c1` (stereo not drawn), the Potency is 3.66 µM (active). As for `CCc1ccccc1NC(=O)[C@@H]1CCC(=O)N1C1OC(=O)c2c1ccc(OC)c2OC` (stereo partly drawn), the Potency result was “inactive”. As for `Cc1cc[n+](C2CCCCC2)cc1`, the figure is 15.8 µM (active); as for `Cc1cccc(NC(=O)C2CCN(C(=O)NC3CCCCC3)CC2)c1`, “inactive”; as for `N#CC1(C#N)C(C(=O)C23CC4CC(CC(C4)C2)C3)C12CCOCC2` (stereo not drawn), “inactive”. As for `Cc1ccc(S(=O)(=O)C2(S(=O)(=O)c3ccc(C)cc3)CCCC2)cc1`, the figure is 7.31 µM (active). For `COc1ccc(C2/C=C\CN(CC(C)C)CC(=O)N2Cc2ccc(F)cc2)cc1` (stereo not drawn), the Potency result is “inactive”.

On to `O=C(Nc1ccn(Cc2ccc(F)cc2)n1)c1ccncc1`, for which the Potency is 18.4 µM (active). As to `COc1ccc(N2C(=O)CC(SC(C)C)C2=O)cc1` (stereo not drawn), the Potency result is “inactive”. As for `CN(C)C(=O)c1cccn(Cc2cccc(C(F)(F)F)c2)c1=O`, the entry is “inactive”; as for `COc1ccccc1NC(=O)CSC1=Nc2ccccc2C2=NC(CC(=O)NCc3cccs3)C(=O)N12` (stereo not drawn), 20.6 µM (active); as for `COC(=O)C1NN=C(C(=O)c2ccc(Br)cc2)C1c1cccc(Br)c1` (stereo not drawn), “inactive”. In the case of `COc1ccccc1C(=O)NCCC(=O)N(C)Cc1cccnc1`, the Potency entry was “inactive”.

For `COc1ccc(CCNC(=O)C2CCCN(S(=O)(=O)c3ccc(OC)cc3)C2)cc1` (stereo not drawn), the Potency result was “inactive”. As for `CCC1(C)COC(c2ccc(OC)c(OC)c2)OC1` (stereo not drawn), the Potency entry is “inactive”. With `Clc1nc(NC2CCCC2)nc(N2CCOCC2)n1`, the Potency result was “inactive”. As for `COc1ccc(CC(=O)N2N=C(C)CC2(O)C(F)(F)F)cc1` (stereo not drawn), the Potency is 2.91 µM (active). Consider `CCN1N=C(c2ccccc2)CCC1=O`, for which the Potency result is “inactive”. As for `CC1(c2ccc3ccccc3c2)NC(=O)NC1=O` (stereo not drawn), the entry is “inactive”.

For the molecule `COc1ccc(NC(=O)c2cccc(Cl)c2)c[n+]1[O-]`, the Potency result is “inactive”. As for `Cn1cccc1C(C#N)c1ccccc1C#N` (stereo not drawn), the entry is “inactive”. On to `COc1ccc(S(=O)(=O)N2CCOC2CNC(=O)C(=O)NCc2ccc(F)cc2)cc1` (stereo not drawn), for which the Potency result was “inactive”.

Regarding `CCn1cc(CN2CCC(n3nccc3NC(=O)CCCc3ccccc3)CC2)c(C)n1`, the Potency result was “inactive”. With `CCC(=O)Nc1ccc(C)cc1-c1nc2ccccc2n(Cc2ccccc2)c1=O`, the Potency entry is “inactive”. Regarding `Cc1ccc(CC2CC(=O)N(c3cc(C)ccc3C)C2=O)cc1` (stereo not drawn), the Potency result is “inactive”. With `Cc1ccccc1N1CC(C(=O)Nc2ccc(S(=O)(=O)N3CCCC3)cc2)CC1=O` (stereo not drawn), the Potency entry is “inactive”. In the case of `CCN1CCN(CC(=O)Nc2sc3c(c2C#N)CCC3)CC1`, the Potency entry was “inactive”. On to `Cc1c(C(=O)NCC2CCCN(C)C2)cnn1-c1nccc(-c2ccco2)n1` (stereo not drawn), for which the Potency entry is “inactive”.

As for `O=C(CSc1ccc(Cl)cc1)NC1CC1`, the Potency entry is “inactive”. Consider `CCN1C(=O)/C(=C\N2CCN(c3cccc(Cl)c3)CC2)SC1=S`, for which the Potency result was “inactive”. As for `COc1cc2nc(N3CCCN(C)CC3)nc(NC3CC3)c2cc1OC`, the Potency is 7.94 µM (active). As for `CCCCCC(=O)Nc1ccc(-c2cn3cccnc3n2)cc1`, the entry is “inactive”; as for `Cc1ccc(N(CCC(=O)O)S(=O)(=O)c2cccc(C(F)(F)F)c2)cc1`, “inactive”. For the molecule `CN(Cc1ccccc1)C(=O)c1cn(C)c2ccc(S(=O)(=O)N3CCCCC3)cc2c1=O`, the Potency result was “inactive”. As for `COc1ccc(Cl)cc1C=CC=NNC(=O)c1ccncc1`, the entry is “inactive”; as for `CCOC(=O)N1CCN(C(=O)C2CCN(c3ncnc4c3sc3cccc(F)c34)CC2)CC1`, 8.2 µM (active); as for `O=C(COC(=O)c1n[nH]c2ccccc12)NCc1ccccc1`, “inactive”. As for `Cc1ccccc1N1C(=O)C2ON(c3ccccc3)C(c3ccncc3)C2C1=O` (stereo not drawn), the entry is “inactive”; as for `Cc1ccc(C(=O)Cn2cccn2)cc1`, “inactive”. Turning to `Cc1cc(C(C)(C)C)n2nc(C)c(-c3ccccc3)c2n1`, the Potency result is “inactive”.

For the molecule `CC(C)CC(=O)NCC(c1ccc2c(c1)OCO2)N1CCN(c2ccc(F)cc2)CC1` (stereo not drawn), the Potency was 16.4 µM (active). In the case of `COc1ccc(CC2c3cc(OC)c(OC)cc3CC[N+]2(C)CCC(=O)OCCCCCOC(=O)CC[N+]2(C)CCc3cc(OC)c(OC)cc3C2Cc2ccc(OC)c(OC)c2)cc1OC` (stereo not drawn), the Potency is 16.4 µM (active). Take `COc1ccccc1CNc1ncncc1-c1cccnc1`: the Potency result was “inactive”.

In the case of `Fc1ccc(-c2ccc(NCCN3CCOCC3)nn2)cc1`, the Potency result is “inactive”. For the molecule `CCCNC(=O)c1c(N)n(-c2ccc(S(N)(=O)=O)cc2)c2nc3ccccc3nc12`, the Potency result is “inactive”. Consider `CC1CCC(NC(=O)CNC(=O)c2ccc3ccccc3c2)CC1` (stereo not drawn), for which the Potency entry was “inactive”. Take `Cc1ccc(Cl)cc1NC(=O)CCC(=O)N1CC(C)Sc2ccccc21` (stereo not drawn): the Potency was 23.1 µM (active). With `O=C(C1CC(=O)N(C2CCCCC2)C1)N1CCN(c2ccccc2)CC1` (stereo not drawn), the Potency result was “inactive”. As for `O=c1c2ccccc2ncn1CCc1ccncc1`, the Potency entry is “inactive”. `COc1cc2c(cc1OC)C(C(=O)Nc1cc(C)c(OC)c(C)c1)CC(=O)N2` (stereo not drawn): the Potency entry was “inactive”. As to `COc1ccc(NC(=O)CCC(=O)Nc2nnc(C3CCCCC3)s2)cc1`, the Potency result is “inactive”.

With `Cc1nccn1-c1ccc(NC(=O)[C@H]2O[C@@H](n3ccc(=O)[nH]c3=O)[C@H](O)[C@@H]2O)cc1`, the Potency entry is “inactive”.

Consider `CCOc1ccc(CN2CCCN(C)CC2)cc1`, for which the Potency entry is “inactive”. As for `COCCn1c(=O)c(-c2ccc(OC)cc2)nc2cnc(Oc3cccc(Cl)c3)nc21`, the entry is “inactive”.

As to `CN1CCN(C(=O)/C(=C\c2ccc3c(c2)OCO3)NC(=O)c2cccs2)CC1`, the Potency entry was “inactive”. Take `COC(=O)c1ccccc1NC(=O)CSc1nc2c(c(=O)[nH]1)CCC2`: the Potency entry is “inactive”.

For `Cc1ccn2cc(C(=O)NC3CCN(Cc4ccccc4)CC3)nc2c1`, the Potency result is “inactive”. Consider `O=C(Cn1cc(C(=O)C2CC2)c2ccccc21)Nc1ccccc1Cl`, for which the Potency result was “inactive”. Consider `O=[N+]([O-])c1cc(S(=O)(=O)NCCc2ccccn2)ccc1Cl`, for which the Potency result was “inactive”.

On to `O=C(NCCN1CCOCC1)Nc1cccc(Cl)c1`, for which the Potency result was “inactive”. For `C=CCn1c(=O)c(C(=O)Nc2ncccc2O)c(O)c2ccccc21`, the Potency result was “inactive”. With `CC(=O)Nc1ccc(N2C(=O)C3C4C=CC(CC4)C3C2=O)cc1` (stereo not drawn), the Potency entry is “inactive”. With `N#C[C@]1(S(=O)(=O)c2ccccc2)C[C@@H]2ON=C(c3cccc(Br)c3)[C@@H]2C1`, the Potency is 9.2 µM (active). As for `CN=C1S/C(=C\c2c(OC)cc(OC)cc2OC)C(=O)N1C`, the entry is “inactive”. As for `CN(CC(=O)Nc1ccc(C(N)=O)cc1)S(=O)(=O)c1ccc2c(c1)OCCO2`, the Potency result was “inactive”.

As for `O=C1[C@H]2[C@@H](c3ccc(C(F)(F)F)cc3)N[C@]3(CCCN(Cc4ccc(Cl)cc4)C3=O)[C@H]2C(=O)N1Cc1ccccc1`, the Potency is 16.4 µM (active). For `O=C(Nc1ccccc1)N1CCN(Cc2ccccc2)CC1`, the Potency entry was “inactive”. For `Cn1c(=O)c2c(SCC(=O)NCC3CCCO3)nc(-c3ccccc3F)nc2n(C)c1=O` (stereo not drawn), the Potency entry was “inactive”. As for `O=C(Nc1sc2c(c1-c1nc3ccccc3[nH]1)CCCC2)C1CC1`, the entry is “inactive”; as for `Cc1nnc(SCC(=O)NC(=O)NC2CCCC2)n1N`, “inactive”. Turning to `Cc1ccc(NC(=O)c2csc3c2CCCC3)cc1`, the Potency entry is “inactive”. `CN1CCN(C(=O)c2ccc(-c3ccc(Br)cc3)o2)CC1`: the Potency entry was “inactive”.

With `COc1ccccc1NC(=O)C1CCN(C(=O)c2ccc(C(C)(C)C)cc2)CC1`, the Potency was 23.1 µM (active).
